Source: PubChem BioAssay (EPA / NIEHS)
Where “and” joins values, the source holds several entries; their conditions need not be identical. Equal values may be shown once. Records with an inconclusive call do not appear. Calls of active or inactive are those of the source. How the source made its calls: active means hit-call score of the fitted dose curve at least 0.9, where 1 is the maximum; inconclusive means response in the unintended direction; inactive means score below 0.9.

target: human Androgen Receptor (AR), AR (gene 367) (UniProt P10275); experiment: NVS_NR_hAR: NovaScreen (NVS) Nuclear Receptor Binding Assay for human Androgen Receptor (AR) (AID 2283332)
Sequence (P10275 whole entry, looked up): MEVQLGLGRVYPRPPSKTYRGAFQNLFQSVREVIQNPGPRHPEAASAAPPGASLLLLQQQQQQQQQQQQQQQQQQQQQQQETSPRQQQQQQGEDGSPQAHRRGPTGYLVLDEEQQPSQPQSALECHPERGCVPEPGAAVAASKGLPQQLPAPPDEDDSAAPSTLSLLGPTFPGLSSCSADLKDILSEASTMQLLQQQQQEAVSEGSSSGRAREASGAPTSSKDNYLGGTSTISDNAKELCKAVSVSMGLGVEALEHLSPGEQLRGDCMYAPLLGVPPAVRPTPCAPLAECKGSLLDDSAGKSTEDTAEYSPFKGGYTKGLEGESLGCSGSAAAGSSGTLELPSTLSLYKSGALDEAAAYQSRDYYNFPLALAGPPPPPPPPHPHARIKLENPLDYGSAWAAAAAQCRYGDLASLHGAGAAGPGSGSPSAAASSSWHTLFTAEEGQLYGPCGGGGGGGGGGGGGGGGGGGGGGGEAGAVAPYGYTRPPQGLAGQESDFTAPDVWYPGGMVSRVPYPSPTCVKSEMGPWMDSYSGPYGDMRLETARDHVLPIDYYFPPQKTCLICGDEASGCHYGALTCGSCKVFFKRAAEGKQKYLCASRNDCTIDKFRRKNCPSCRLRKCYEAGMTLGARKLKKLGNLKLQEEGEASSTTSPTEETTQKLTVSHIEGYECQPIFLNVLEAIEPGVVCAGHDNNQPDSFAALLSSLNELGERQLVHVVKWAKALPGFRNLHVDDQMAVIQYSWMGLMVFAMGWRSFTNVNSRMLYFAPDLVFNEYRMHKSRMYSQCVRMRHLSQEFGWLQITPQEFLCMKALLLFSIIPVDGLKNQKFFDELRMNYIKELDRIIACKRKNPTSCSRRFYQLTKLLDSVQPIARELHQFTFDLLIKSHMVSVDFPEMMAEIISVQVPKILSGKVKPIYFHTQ
Experimental: NVS_NR_hAR is a biochemical, single-readout assay that uses extracted gene-proteins from LnCAP in a cell-free assay. Measurements were taken 20 hours after chemical dosing in a 96-well plate.NVS_NR_hAR is one of one assay component(s) measured or calculated from the NVS_NR_hAR assay. It is designed to make measurements of radioligand binding, a form of binding reporter, as detected with scintillation counting signals by Lysate-based radiodetection technology.Data from the assay component NVS_NR_hAR was analyzed into 1 assay endpoint. This assay endpoint, NVS_NR_hAR, was analyzed in the positive analysis fitting direction relative to DMSO as the negative control and baseline of activity. Using a type of binding reporter, loss-of-signal activity can be used to understand changes in the binding as they relate to the gene AR. Furthermore, this assay endpoint can be referred to as a primary readout, because the performed assay has only produced 1 assay endpoint. To generalize the intended target to other relatable targets, this assay endpoint is annotated to the nuclear receptor intended target family, where the subfamily is steroidal.
Binding assays used specific radioligands (tritiated, iodinated) with non-radioactive competitive displacement ligands in agonist or antagonist protocols (as indicated) and various reference compounds and inhibitors to titrate specific binding to receptors and transporters. Most enzyme assays (CYPs, kinases, phosphatases, proteases, HDACs) used recombinant protein and specific substrates (fluorescence mostly, some colorimetric and radioactive) and inhibitors, followed by a biochemical separation of substrate and product. All assays for the biochemical HTS were initially run in duplicate at a single concentration (10 uM for CYP450 assays and 25 uM for all others). […] Each assay was run with positive and negative controls, and concurrent controls on every plate. The follow-up (secondary) screen tested active chemical-pairs in concentration series, as well as a few additional assays not tested in the primary screen, some selected negative inactives, and several cases re-run in the concentration series for confirmatory purposes.

SMILES	outcome	AC50
CCN(CC)C(=O)Cl	inactive	
COP(=S)(OC)Oc1ccc(Sc2ccc(OP(=S)(OC)OC)cc2)cc1		17.9 µM (active)
CC12CC1(C)C(=O)N(c1cc(Cl)cc(Cl)c1)C2=O (stereo not given)		17.1 nM (active) and 355 nM (active)
Cl/C=C\C[N+]12CN3CN(CN(C3)C1)C2	inactive	
N#CCCO	inactive	

target: rat Peripheral-type Benzodiazepine Receptor (PBR), Tspo (gene 24230) (UniProt P16257); experiment: NVS_MP_rPBR: NovaScreen (NVS) Membrane Protein Assay for rat Peripheral-type Benzodiazepine Receptor (PBR) (AID 2283335)
Sequence (P16257 whole entry, looked up): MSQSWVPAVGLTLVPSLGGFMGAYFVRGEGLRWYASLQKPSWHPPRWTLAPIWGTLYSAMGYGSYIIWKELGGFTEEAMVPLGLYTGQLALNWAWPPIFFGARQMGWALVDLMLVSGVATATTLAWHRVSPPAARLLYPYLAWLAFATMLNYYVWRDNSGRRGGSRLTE
How it was run: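 Single-concentration duplicate screening at 25 uM preceded concentration-series retesting of actives. Binding of a specific radioligand to rat kidney membrane PBR was read by filtration radiodetection after 1 h, with plate-wise positive and negative controls.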

SMILES	AC50	outcome
COP(=S)(OC)Oc1ccc(S(=O)(=O)N(C)C)cc1	1.45 µM (active)	
CCNc1nc(NC(C)(C)C)nc(SC)n1		inactive
COc1cc(-c2ccc(N)c(OC)c2)ccc1N	2.75 µM (active) and 2.71 µM (active)	
O=[N+]([O-])c1ccc2c3c(cccc13)CC2	13.3 µM (active)	
COP(=S)(OC)Oc1c(Cl)cc(C)cc1Cl		inactive
COP(=S)(OC)Oc1ccc(Sc2ccc(OP(=S)(OC)OC)cc2)cc1	0.307 µM (active)	
CC(C)(C)CC(C)(C)c1ccc(O)cc1		inactive
Clc1ccc(C2(Cn3cncn3)CC(Br)CO2)c(Cl)c1 (stereo not given)	14.5 µM (active)	
CCCCCCCCC(=O)NCc1ccc(O)c(OC)c1	6.25 µM (active)	
O=Cc1cccc(Oc2ccccc2)c1		inactive
Nc1cccc2ccccc12		inactive
CC12CC1(C)C(=O)N(c1cc(Cl)cc(Cl)c1)C2=O (stereo not given)	6.63 µM (active) and 1.03 µM (active) and 850 nM (active)	
CC(C)(c1ccc(OCC2CO2)cc1)c1ccc(OCC2CO2)cc1 (stereo not given)	4.31 µM (active)	
CCOP(=S)(OCC)Oc1ccc(S(C)=O)cc1 (stereo not given)		inactive
Nc1ccc(-c2ccc(N)c(Cl)c2)cc1Cl		inactive
